From the supplement of paper PMC8866396 come the findings set out here.

Counter-ions that a name gives are not always drawn. ± gives the standard deviation of the averaged measurements.

The test system of one test is IL-6-GFP PC-9GR. The test is described as follows: cell viability (CCK-8 OD) relative to DMSO control (fraction of control); higher = more viable cells. Particulars: compound concentration: 10 uM; treatment time: 48 h. In a few lines: (§1)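 A purchased 510-compound library was screened at a final 10 μM for 48 h against PC-9 and PC-9GR lung cancer cells overexpressing IL-6-GFP via a lentiviral construct, seeded at 3000 cells/well in 96-well plates. GFP imaging was done on a parallel plate set. For viability, CCK-8 absorbance was recorded and each well's optical density was divided by that of the vehicle control well. There were two independent replicates.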

Another test has as its system IL-6-GFP PC-9. The test is described as above. The note with it: compound concentration: 10 uM; treatment time: 48 h. Summed up: as §1

For `NC(CO)(CO)CO.O=C(c1ccccc1)c1ccc2n1CCC2C(=O)O` (stereo not drawn) [Ketorolac tromethamine salt], the figures for the cell viability in the test on IL-6-GFP PC-9GR and in the test on IL-6-GFP PC-9 were 0.948 ± 0.075 and 1.05 ± 0.19, respectively.
Regarding `CCC(c1ccc(O)cc1)C(CC)c1ccc(O)cc1` (stereo not drawn) [Hexestrol], the cell viability with IL-6-GFP PC-9GR was 1.28 ± 0.31; in the test with IL-6-GFP PC-9 it was 1.16 ± 0.15.
Taken in the same sequence, the figures for `O=C(O)COc1nn(Cc2ccccc2)c2ccccc12` [Bendazac] were 1.85 ± 0.092 and 1.14 ± 0.11.
As to `CC(C(=O)O)c1ccc(-c2ccccc2)c(F)c1` (stereo not drawn) [Flurbiprofen], the figures for the cell viability in the test on IL-6-GFP PC-9GR and with IL-6-GFP PC-9 were 1.04 ± 0.39 and 0.9552 ± 0.0084, respectively.
Consider `OCc1ccccc1OC1OC(CO)C(O)C(O)C1O` (stereo not drawn) [Salicin], for which the cell viability in the test with IL-6-GFP PC-9GR was determined as 1.49 ± 0.23; in the test with IL-6-GFP PC-9, 1.2 ± 0.097.
On to `CC1CC2C3CCC4=CC(=O)C=CC4(C)C3(F)C(O)CC2(C)C1(O)C(=O)CO` (stereo not drawn) [Dexamethasone (DHAP)], for which the results for the cell viability in the test with IL-6-GFP PC-9GR and in the test with IL-6-GFP PC-9 were 1.08 ± 0.058 and 0.732 ± 0.072, respectively.
For the compound `CCCCOc1ccc(CC(=O)NO)cc1` [Bufexamac], the figures for the cell viability in the test with IL-6-GFP PC-9GR and in the test on IL-6-GFP PC-9 were 1.2 ± 0.39 and 0.928 ± 0.073, respectively.
Turning to `CNC(=O)c1ccc(N2C(=S)N(c3ccc(C#N)c(C(F)(F)F)c3)C(=O)C2(C)C)cc1F` [Enzalutamide (MDV3100)], the cell viability in the test with IL-6-GFP PC-9GR worked out at 1.04 ± 0.077; with IL-6-GFP PC-9, 0.808 ± 0.099.
In the case of `COc1cc(C2Oc3cc(C4Oc5cc(O)cc(O)c5C(=O)C4O)ccc3OC2CO)ccc1O` (stereo not drawn) [Silibinin], the cell viability in the test on IL-6-GFP PC-9GR amounted to 1.36 ± 0.07; with IL-6-GFP PC-9, 1.15 ± 0.099.
For `CC1(C(=O)O)CCC2(C)CCC3(C)C(=CC(=O)C4C5(C)CCC(OC6OC(C(=O)O)C(O)C(O)C6OC6OC(C(=O)O)C(O)C(O)C6O)C(C)(C)C5CCC43C)C2C1.N` (stereo not drawn) [Ammonium Glycyrrhizinate] the same measures were 1.42 ± 0.25 and 1.31 ± 0.014.
With `CC(C)(C)c1nc(-c2cccc(NS(=O)(=O)c3c(F)cccc3F)c2F)c(-c2ccnc(N)n2)s1.CS(=O)(=O)O` [Dabrafenib Mesylate], the cell viability with IL-6-GFP PC-9GR was 0.922 ± 0.18; with IL-6-GFP PC-9, 0.921 ± 0.19.
In the case of `COc1cc2c(Oc3ccc4[nH]c(C)cc4c3F)ccnc2cc1OCC1(N)CC1.Cl.Cl` [Anlotinib (AL3818) dihydrochloride], the cell viability in the test on IL-6-GFP PC-9GR came to 0.463 ± 0.024; with IL-6-GFP PC-9, 0.575 ± 0.056.
Taken in the same sequence, the figures for `COc1ccc(S(=O)(=O)N(C(C)=O)c2ccccc2/C=C/c2cc[n+]([O-])cc2)cc1` were 0.674 ± 0.091 and 0.753 ± 0.018.
As to `CCCCCCCCCCCC1=C(O)C(=O)C=C(O)C1=O` [Embelin], the cell viability with IL-6-GFP PC-9GR came to 0.858 ± 0.075; in the test with IL-6-GFP PC-9 it was 1.12 ± 0.44.
Consider `CC(=O)OC[C@H]1O[C@@H]([S-])[C@H](OC(C)=O)[C@@H](OC(C)=O)[C@@H]1OC(C)=O.CCP(CC)CC.[Au+]` [Auranofin], for which the cell viability with IL-6-GFP PC-9GR was determined as 0.00506 ± 0.12; in the test on IL-6-GFP PC-9, 0.0702 ± 0.04.
With `COC(=O)/C=C/C(=O)OC` [Dimethyl Fumarate], the cell viability in the test on IL-6-GFP PC-9GR came to 1.13 ± 0.16; in the test with IL-6-GFP PC-9 it was 1.33 ± 0.26.
With `Nc1ccc(C(=O)[O-])c(O)c1.[Na+]` [Sodium 4-Aminosalicylate], the cell viability in the test with IL-6-GFP PC-9GR was found to be 1.02 ± 0.3; in the test on IL-6-GFP PC-9, 0.895 ± 0.055.
Take `CC(=O)OC12COC1CC(O)C1(C)C(=O)C(O)C3=C(C)C(OC(=O)C(O)C(NC(=O)OC(C)(C)C)c4ccccc4)CC(O)(C(OC(=O)c4ccccc4)C21)C3(C)C.O.O.O` (stereo not drawn) [Docetaxel Trihydrate]: the cell viability in the test with IL-6-GFP PC-9GR was 0.528 ± 0.15; in the test with IL-6-GFP PC-9, 0.631 ± 0.044.
For `O=c1ccc2cc3ccoc3cc2o1` [Psoralen] the same measures were 0.808 ± 0.11 and 1.13 ± 0.057.
For the compound `CCCCCOC(=O)Nc1nc(=O)n(C2OC(C)C(O)C2O)cc1F` (stereo not drawn) [Capecitabine], the cell viability in the test with IL-6-GFP PC-9GR came to 0.655 ± 0.029; with IL-6-GFP PC-9, 0.459 ± 0.015.
`Nc1nc(=O)c2c([nH]1)NCC(CNc1ccc(C(=O)NC(CCC(=O)[O-])C(=O)[O-])cc1)N2C=O.O.O.O.O.O.[Ca+2]` (stereo not drawn) [Leucovorin Calcium Pentahydrate]: the cell viability in the test with IL-6-GFP PC-9GR came out at 1.25 ± 0.17; in the test with IL-6-GFP PC-9 it was 1.16 ± 0.28.
On to `C=CCC1/C=C(\C)CC(C)CC(OC)C2OC(O)(C(=O)C(=O)N3CCCCC3C(=O)OC(/C(C)=C/C3CCC(O)C(OC)C3)C(C)C(O)CC1=O)C(C)CC2OC` (stereo not drawn) [Tacrolimus (FK506)], for which the cell viability is 1.14 ± 0.079 in the test on IL-6-GFP PC-9GR and 1.34 ± 0.11 with IL-6-GFP PC-9.
As to `N#CC1(c2ccc(NC(=O)c3cccnc3NCc3ccncc3)cc2)CCCC1` [Apatinib], the cell viability came out at 0.0432 ± 0.2 in the test on IL-6-GFP PC-9GR and 1.177 ± 0.0032 in the test with IL-6-GFP PC-9.
On to `CC1(C)OC2CC3C4CCC5=CC(=O)C=CC5(C)C4C(O)CC3(C)C2(C(=O)CO)O1` (stereo not drawn) [Desonide], for which the cell viability in the test on IL-6-GFP PC-9GR worked out at 0.804 ± 0.24; in the test on IL-6-GFP PC-9, 0.683 ± 0.22.
`Cc1nc(NC(=O)N2CCCC2C(N)=O)sc1-c1ccnc(C(C)(C)C(F)(F)F)c1` (stereo not drawn) [Alpelisib (BYL719)]: the cell viability turned out to be 0.983 ± 0.067 in the test on IL-6-GFP PC-9GR and 0.934 ± 0.11 in the test on IL-6-GFP PC-9.
On to `CCCCC1(COC(=O)CCC(=O)O)C(=O)N(c2ccccc2)N(c2ccccc2)C1=O` [Suxibuzone], for which the cell viability with IL-6-GFP PC-9GR turned out to be 0.768 ± 0.21; with IL-6-GFP PC-9 it was 1.07 ± 0.21.
As to `Cc1nnc(C(C)C)n1C1CC2CCC(C1)N2CCC(NC(=O)C1CCC(F)(F)CC1)c1ccccc1` (stereo not drawn) [Maraviroc], the cell viability in the test on IL-6-GFP PC-9GR is 1.3 ± 0.033; in the test with IL-6-GFP PC-9 it was 0.945 ± 0.17.
`COc1ccc2cc1Oc1ccc(cc1)CC1c3cc(c(OC)cc3CCN1C)Oc1c(O)c(OC)cc3c1C(C2)N(C)CC3` (single isomer, unassigned; (+)) [(+)-Fangchinoline]: the cell viability in the test on IL-6-GFP PC-9GR came out at 0.731 ± 0.36; in the test with IL-6-GFP PC-9 it was 0.678 ± 0.23.
On to `O=C(O)CCCCC1CCSS1` (stereo not drawn) [(+)-α-Lipoic acid], for which the cell viability with IL-6-GFP PC-9GR came to 1.26 ± 0.2; with IL-6-GFP PC-9 it was 1.21 ± 0.024.
